# The panel holds about 83,000 compounds, 20% with a hit somewhere; the sample as a whole holds those more often.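 Single-concentration screen, 48 h exposure, 96-well plates. Endpoint: percent growth. Below 10 = active.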 Unmarked numbers belong to inactive results. The source made the active and inactive calls.
# Legend:
# Assay in all cases: NCI-60 one-dose screen, 48 h (100 = growth as untreated, 0 = no growth, -100 = all killed)
# Settings in all cases: 10 µM unless noted
# [1] = tested on: SR leukemia
# [2] = tested on: RPMI-8226 leukemia
# [3] = tested on: OVCAR-8 ovarian
# [4] = tested on: OVCAR-5 ovarian
# [5] = tested on: OVCAR-4 ovarian
# [6] = tested on: SK-OV-3 ovarian
# [7] = tested on: IGROV1 ovarian
# [8] = tested on: OVCAR-3 ovarian
# [9] = tested on: HS 578T breast
# [10] = tested on: NCI/ADR-RES ovarian
SMILES,growth [1],growth [2],growth [3],growth [4],growth [5],growth [6],growth [7],growth [8],growth [9],growth [10]
Cn1cc(-c2cc3nc(-c4cn(C)c5ncc(Br)cc45)cc(N)n3n2)c2cc(F)ccc21,-23.7% (active),32.9%,10.5%,31.8%,3.36% (active),75%,19.8%,20.3%,35%,10.5%
CCOc1ccccc1[C@H]1C(C(=O)c2ccc(Cl)cc2)C2(N[C@@H]1c1ccccc1)C(=O)Nc1ccccc12 (stereo not given in full),-38% (active),10.9%,28%,14.5%,17.7%,26%,17.9%,25.5%,6.17% (active),-40.6% (active)
O=C(CSc1nc2ccccc2c(=O)[nH]1)NNC(=O)c1ccccc1Cl,113%,108%,100%,129%,99.6%,103%,128%,118%,97.1%,123%
Cc1cccc(C)c1Nc1nnc(-c2c[nH]c3ccccc23)o1,91.5%,86%,101%,103%,102%,76.9%,89%,121%,95.9%,94.9%
Cc1ccc(NC(=O)N/N=C/c2c[nH]c3ccccc23)c(C)c1,12.3%,9.67% (active),-23.7% (active),15.5%,47.3%,21.8%,22.3%,-33.2% (active),20.4%,3.88% (active)
S=C(Nc1ccc(OCc2nc3ccc(Cl)cc3[nH]2)cc1)NC1CCCCC1,-27.3% (active),-13.1% (active),-10% (active),-12.8% (active),10.6%,29.2%,7.22% (active),-3.28% (active),14.8%,-14.8% (active)
COc1cc(C2CC(c3ccc(S(=O)(=O)NCCNc4nc(N(C)C)nc(N5CCOCC5)n4)cc3)=Nc3c(N)nc(N)nc3N2)cc(OC)c1OC (stereo not given),93.3%,84.9%,103%,93.4%,95.1%,115%,105%,105%,76.6%,92.8%
Cc1ccc(Cl)cc1NC(=O)Nc1nc2ccc([N+](=O)[O-])cc2s1,1.31% (active),-18.7% (active),1.61% (active),2.15% (active),7.05% (active),-28.6% (active),8.2% (active),2.64% (active),-13.9% (active),-17.1% (active)
O=C(NNC(=O)c1ccc(OCc2nc3ccc(Cl)cc3[nH]2)cc1)Nc1ccc(Cl)c(C(F)(F)F)c1,50.3%,35.9%,19.1%,76.4%,80.1%,92.4%,69.6%,51.8%,57.2%,95.4%
COc1cc(C2CC(c3ccc(C(F)(F)F)cc3)=Nc3c(N)nc(N)nc3N2)ccc1Oc1nc(Nc2ccc(F)cc2)nc(N(C)C)n1 (stereo not given),-25.2% (active),24.3%,46.9%,89.1%,37.1%,90.8%,39.8%,76.1%,48.9%,37%
O=C1Nc2ccc(F)cc2/C1=C/C(=O)c1cc2ccccc2oc1=O,42.1%,78.8%,105%,113%,89.1%,88.7%,105%,85.9%,101%,103%
Cc1oc(-c2ccccc2)nc1CN[C@@H]1C[C@@H]2C[C@H]([C@H]1C)C2(C)C,-6.32% (active),-3.45% (active),82.6%,30.7%,74.5%,73.5%,37.6%,84.4%,69.2%,-38.1% (active)
CCc1ccc(SC2c3cc(OC)ccc3Oc3nc(N)c(C#N)c(N)c32)cc1 (stereo not given),-62% (active),-15.6% (active),0.0543% (active),-4.3% (active),-13.3% (active),-23.3% (active),-69.6% (active),-48.3% (active),-40.5% (active),0.784% (active)
